Counter-ions that a name gives are not always drawn. ± gives the standard deviation of the averaged measurements.
Legend:
Assay in all cases: growth (OD600 after 10 h); higher = more growth (less inhibition)
[1] = system: E. coli TESEC Alr+ wild-type control; conditions: compound 0.1 mM; raw OD600 reference: median of DMSO wells 0.241, cell-free background 0.041
Description: (§1)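 TESEC Mtb Alr E. coli, or the Alr+ wild-type control, in 384-well plates with Prestwick library compounds at 0.1 mM and 1% DMSO, across arabinose induction levels of 1E3 to 1E7 nM. Growth is read as OD600 after 10 h at 37 °C in triplicate biological replicates.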

E. coli TESEC Mtb Alr [2] = conditions: compound 0.1 mM
Description: as §1

E. coli TESEC Mtb Asd = conditions: compound 0.1 mM
Description: (§2)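 TESEC E. coli strains in which the native enzyme is deleted and replaced by arabinose-inducible Mtb Asd, DapB, CysH or TrpD, each grown in its selective medium. Strains were screened against the Prestwick library at 0.1 mM and 1% DMSO in 384-well format at low and high arabinose induction. Growth is read as OD600 after 10 h in triplicate.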

E. coli TESEC Mtb DapB = conditions: compound 0.1 mM
Description: as §2

[3] = system: E. coli TESEC Alr+ wild-type control; conditions: compound 0.1 mM; raw OD600 reference: median of DMSO wells 0.49, cell-free background 0.052
Description: (§3)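 TESEC Mtb Alr E. coli (ΔaraC ΔtolC ΔentC Δalr ΔdadX, arabinose-inducible Mtb Alr) or the Alr+ wild-type control strain, grown in defined M9-fructose medium without D-alanine in 96-well plates with Prestwick library compounds at 0.1 mM and 1% DMSO. Low Alr induction is 0.1 µM arabinose and high induction is 10 mM arabinose.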

E. coli TESEC Mtb Alr [4] = conditions: compound 0.1 mM; remark: listed apart in the source
Description: as §3

[5] = arabinose 1000 nM, raw OD600 reference: median of DMSO wells 0.294, cell-free background 0.041
[6] = arabinose 10000 nM, raw OD600 reference: median of DMSO wells 0.264, cell-free background 0.041
[7] = arabinose 100000 nM, raw OD600 reference: median of DMSO wells 0.201, cell-free background 0.041
[8] = arabinose 1000000 nM, raw OD600 reference: median of DMSO wells 0.193, cell-free background 0.041
[9] = arabinose 10000000 nM, raw OD600 reference: median of DMSO wells 0.146, cell-free background 0.041
[10] = arabinose induction (level): High, raw OD600 reference: median of DMSO wells 0.331, cell-free background 0.041
[11] = arabinose induction (level): Low, raw OD600 reference: median of DMSO wells 0.417, cell-free background 0.041
[12] = arabinose induction (level): High, raw OD600 reference: median of DMSO wells […], cell-free background 0.041
[13] = arabinose induction (level): Low, raw OD600 reference: median of DMSO wells 0.227, cell-free background 0.041
[14] = arabinose 100 nM, raw OD600 reference: median of DMSO wells 0.413, cell-free background 0.052
[15] = arabinose 10000000 nM, raw OD600 reference: median of DMSO wells […], cell-free background 0.052

| Structure (SMILES) | growth [1] | growth (E. coli TESEC Mtb Alr [2]; [5]) | growth (E. coli TESEC Mtb Alr [2]; [6]) | growth (E. coli TESEC Mtb Alr [2]; [7]) | growth (E. coli TESEC Mtb Alr [2]; [8]) | growth (E. coli TESEC Mtb Alr [2]; [9]) | growth (E. coli TESEC Mtb Asd; [10]) | growth (E. coli TESEC Mtb Asd; [11]) | growth (E. coli TESEC Mtb DapB; [12]) | growth (E. coli TESEC Mtb DapB; [13]) | growth [3] | growth (E. coli TESEC Mtb Alr [4]; [14]) | growth (E. coli TESEC Mtb Alr [4]; [15]) |
| --- | --- | --- | --- | --- | --- | --- | --- | --- | --- | --- | --- | --- | --- |
| NC(Cc1cc(I)c(Oc2cc(I)c(O)c(I)c2)c(I)c1)C(=O)O (configuration not stated) [Thyroxine (L)] | 0.169 ± 0.0037 | 0.2363 ± 0.0021 | 0.284 ± 0.006 | 0.196 ± 0.021 | 0.154 ± 0.0089 | 0.185 ± 0.0093 | 0.354 ± 0.0042 | 0.292 ± 0.042 | 0.206 ± 0.008 | 0.243 ± 0.013 | 0.469 ± 0.018 | 0.369 ± 0.034 | 0.359 ± 0.019 |
| CCC(C)(CN(C)C)OC(=O)c1ccccc1 (configuration not stated) [Amyleine hydrochloride] | 0.233 ± 0.0066 | 0.252 ± 0.052 | 0.266 ± 0.0091 | 0.183 ± 0.011 | 0.173 ± 0.0043 | 0.142 ± 0.0057 | 0.26 ± 0.076 | 0.435 ± 0.058 | 0.195 ± 0.027 | 0.209 ± 0.0057 | 0.586 ± 0.017 | 0.411 ± 0.0066 | 0.333 ± 0.021 |
| O=C1C(CC[S+]([O-])c2ccccc2)C(=O)N(c2ccccc2)N1c1ccccc1 (configuration not stated) [Sulfinpyrazone] | 0.167 ± 0.0026 | 0.244 ± 0.0079 | 0.241 ± 0.006 | 0.17 ± 0.01 | 0.151 ± 0.0048 | 0.146 ± 0.0031 | 0.26 ± 0.063 | 0.316 ± 0.087 | 0.182 ± 0.0043 | 0.203 ± 0.023 | 0.542 ± 0.093 | 0.38 ± 0.0087 | 0.33 ± 0.011 |
| CN1CCCC(n2nc(Cc3ccc(Cl)cc3)c3ccccc3c2=O)CC1 (configuration not stated) [Azelastine HCl] | 0.16 ± 0.0036 | 0.19 ± 0.011 | 0.172 ± 0.0055 | 0.193 ± 0.0073 | 0.105 ± 0.0015 | 0.1635 ± 0.00076 | 0.157 ± 0.025 | 0.241 ± 0.056 | 0.169 ± 0.0087 | 0.191 ± 0.011 | 0.472 ± 0.021 | 0.409 ± 0.0069 | 0.312 ± 0.019 |
| COc1ccccc1N1CCN(CC(O)COc2cccc3ccccc23)CC1 (configuration not stated) [Naftopidil dihydrochloride] | 0.0455 ± 0.00068 | 0.0439 ± 0.0023 | 0.0416 ± 0.00044 | 0.0537 ± 0.0089 | 0.0425 ± 0.001 | 0.0492 ± 0.0015 | 0.0476 ± 0.00036 | 0.0516 ± 0.0046 | 0.0582 ± 0.0019 | 0.0626 ± 0.0085 | 0.0532 ± 0.0005 | 0.4077 ± 0.0026 | 0.0524 ± 0.0021 |
| CCN1CC(CCN2CCOCC2)C(c2ccccc2)(c2ccccc2)C1=O (configuration not stated) [Doxapram hydrochloride] | 0.234 ± 0.0045 | 0.284 ± 0.0045 | 0.248 ± 0.004 | 0.199 ± 0.018 | 0.205 ± 0.016 | 0.1315 ± 0.0013 | 0.309 ± 0.091 | 0.426 ± 0.072 | 0.205 ± 0.018 | 0.243 ± 0.017 | 0.54 ± 0.012 | 0.394 ± 0.016 | 0.339 ± 0.014 |
| Cc1ccc(C(=O)c2ccc(CC(=O)O)n2C)cc1 [Tolmetin sodium salt dihydrate] | 0.234 ± 0.0061 | 0.281 ± 0.014 | 0.253 ± 0.0051 | 0.169 ± 0.011 | 0.184 ± 0.0077 | 0.1348 ± 0.00087 | 0.432 ± 0.032 | 0.3668 ± 0.0019 | 0.197 ± 0.024 | 0.223 ± 0.028 | 0.518 ± 0.05 | 0.387 ± 0.018 | 0.337 ± 0.0088 |
| Nc1ccc(O)c(C(=O)O)c1 [Mesalamine] | 0.2446 ± 0.0018 | 0.287 ± 0.014 | 0.278 ± 0.0044 | 0.2 ± 0.011 | 0.21 ± 0.0038 | 0.144 ± 0.0074 | 0.339 ± 0.052 | 0.362 ± 0.061 | 0.195 ± 0.024 | 0.213 ± 0.021 | 0.554 ± 0.11 | 0.416 ± 0.0084 | 0.363 ± 0.011 |
| CCOc1ccccc1OCC1CNCCO1 (configuration not stated) [Viloxazine hydrochloride] | 0.236 ± 0.0043 | 0.294 ± 0.023 | 0.273 ± 0.0049 | 0.193 ± 0.011 | 0.196 ± 0.01 | 0.135 ± 0.0069 | 0.251 ± 0.022 | 0.386 ± 0.012 | 0.172 ± 0.029 | 0.211 ± 0.019 | 0.539 ± 0.074 | 0.406 ± 0.011 | 0.366 ± 0.0079 |
| CC(C)NNC(=O)c1ccncc1 [Iproniazide phosphate] | 0.253 ± 0.0043 | 0.276 ± 0.0095 | 0.27 ± 0.0057 | 0.219 ± 0.033 | 0.188 ± 0.007 | 0.153 ± 0.0052 | 0.359 ± 0.057 | 0.43 ± 0.014 | 0.199 ± 0.02 | 0.223 ± 0.034 | 0.496 ± 0.095 | 0.417 ± 0.007 | 0.374 ± 0.011 |
| CO[C@@]1(NC(=O)C2SC(=C(C(N)=O)C(=O)O)S2)C(=O)N2C(C(=O)O)=C(CSc3nnnn3C)CS[C@@H]21 (some centres not stated) [Cefotetan] | 0.03883 ± 0.00012 | 0.0383 ± 0.0011 | 0.04147 ± 0.00015 | 0.03763 ± 0.00032 | 0.0413 ± 0.00026 | 0.03917 ± 5.8e-05 | 0.0535 ± 0.0059 | 0.048 ± 0.0045 | 0.0527 ± 0.0035 | 0.0511 ± 0.01 | 0.0443 ± 0.00044 | 0.0461 ± 0.00061 | 0.0531 ± 0.0051 |
| Cc1c(NC(=O)c2cccnc2)c(=O)n(-c2ccccc2)n1C [Nifenazone] | 0.251 ± 0.0067 | 0.305 ± 0.0092 | 0.27 ± 0.0045 | 0.212 ± 0.024 | 0.183 ± 0.0036 | 0.1554 ± 0.001 | 0.309 ± 0.066 | 0.411 ± 0.1 | 0.192 ± 0.0073 | 0.262 ± 0.065 | 0.507 ± 0.062 | 0.413 ± 0.017 | 0.339 ± 0.011 |
| O=C1CN(/N=C/c2ccc(-c3ccc([N+](=O)[O-])cc3)o2)C(=O)N1 [Dantrolene sodium salt] | 0.2259 ± 0.00093 | 0.263 ± 0.0054 | 0.184 ± 0.003 | 0.143 ± 0.007 | 0.105 ± 0.0026 | 0.131 ± 0.0074 | 0.167 ± 0.014 | 0.258 ± 0.013 | 0.192 ± 0.016 | 0.231 ± 0.072 | 0.446 ± 0.023 | 0.319 ± 0.1 | 0.187 ± 0.033 |
| CCOC(=O)/C=C(C)/C=C/C=C(C)/C=C/c1c(C)cc(OC)c(C)c1C [Etretinate] | 0.242 ± 0.0089 | 0.308 ± 0.015 | 0.257 ± 0.011 | 0.211 ± 0.0087 | 0.161 ± 0.0097 | 0.151 ± 0.0019 | 0.257 ± 0.042 | 0.341 ± 0.025 | 0.1575 ± 0.0014 | 0.186 ± 0.0064 | 0.544 ± 0.058 | 0.41 ± 0.0092 | 0.344 ± 0.014 |

Reference: the supplement of paper PMC9262897, “Low-cost anti-mycobacterial drug discovery using engineered E. coli” (Nature Communications, 2022)
